Shown are actives, neighbours in structure and some others; about 20% of the full set was active somewhere.
Pf growth 96h: P. falciparum growth inhibition at 96 hours | P. falciparum luciferase reporter growth, 96 h | Potency, µM (top dose mostly 28.7 µM), for inactives: at the top dose activity change, negative = inhibition, actives largely listed as inhibitors | 320,000 tested, 6.9% active | AID 504834; also: potency is read from the fitted curve at half-maximal effect; % is scaled to controls: 0 for no effect and ±100 for the full control effect
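Two-generation exposure (96 h) targets delayed-death phenotype. Reporter parasites carrying integrated firefly luciferase, in red cells at 2% hematocrit and 0.05% parasitemia final, kept at 37 C, 5% CO2; luminescence loss indicates inhibition.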
Pf growth 48h: inhibits P. falciparum growth in the first generation, 48 h | P. falciparum luciferase growth in erythrocytes, 48 h | Potency, µM (highest dose often 28.7 µM), for inactives: at the top dose activity change, negative = inhibition, most hits filed as inhibitors | 310,000 tested, 5.9% active | AID 504832; also: potency is read from the fitted curve at half-maximal effect; % is scaled to controls: 0 for no effect and ±100 for the full control effect
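Luminescence readout; reporter = integrated firefly luciferase in P. falciparum. RBC culture at 2% hematocrit, 0.1% parasitemia final, 37 C/5% CO2; decreased signal taken as growth inhibition.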
CHX counter: counter-screen hit for Shiga toxin inhibitors, cycloheximide; cell reporter, cycloheximide protein synthesis inhibition counterscreen; max response, %; 300,000 tested, 12% active; AID 2314; in the data active = max response mostly above about 13%, no sharp cut-off; inactive = mostly below about 14%; also: read at 38.3 µM for the half of the compounds with a filed dose; 0% is about no effect
HCMV inh: inhibitors of human cytomegalovirus. HFF cells, HCMV-luciferase reporter, 72 h; hits give low values. activity change, negative = inhibition, % at 57.5 µM. 410,000 tested, 4.5% active. AID 1259415; in the data active = activity change below about -60%; inconclusive = no clear call, values can overlap the other calls; inactive = above about -39%; also: % is scaled to controls: 0 for no effect and ±100 for the full control effect
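Two compound doses tested in HFFs infected with HCMV-luciferase, MOI 1 PFU/cell, 72 h at 37C. Lysate luminescence read with OneGlo; data normalized against buffer-only and 10uM Salinomycin inhibitor controls.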
Shiga toxin inh: Shiga toxin inhibition. AID 2315. Vero cells, Shiga toxin protein synthesis inhibition reporter. 290,000 tested, 9.2% active. inhibition, % at 38.7 µM; in the data active = inhibition mostly above about 28%, no sharp cut-off; inactive = mostly below about 43%; also: 0% is about no effect
* hit, by the source's call; i = inactive; ? = inconclusive; / = not tested or not shown; [ ] = dose if it differs, or a comment. Unless noted, calls follow the shape of the dose curve; as a rule, active = well fitted inhibition curve with a large enough effect; inconclusive = small, poorly fitted or top-dose-only effect, or another doubt; inactive = no such curve, though single readings can be large or run the other way.

SMILES	Pf growth 96h	Pf growth 48h	CHX counter	HCMV inh	Shiga toxin inh
COc1ccc(NC(=O)Cc2c(SC)c3ccccc3n2Cc2ccccc2)cc1	7.4µM*	12µM*	-1	-87*	10
Cc1ccc2nc(NC(=O)CSc3[nH]c(=O)ncc3C)sc2c1	/	/	27*	9	16
CC(=O)N1N=C(c2ccc(C)cc2)CC1c1ccc2c(c1)OCO2 (stereo not given)	42%	33%	45*	103	52*
O=c1[nH]c(=S)n(C2CC2)c(O)c1/C=N/Nc1cccc2ccccc12	-98%	11%	25*	13	72*
O=C(Nc1cccc(Cl)c1N1CCCC1)c1cccc(-c2cc3ccccc3oc2=O)c1	55%	?	26*	48	39
Cc1nn(C)cc1C(=O)Nc1ccc2c(c1)OCCO2	0%	114%	43*	21	71*
COc1ccccc1C1C=C(c2ccc(F)cc2)Nc2nc(-c3ccc(Cl)cc3)nn21 (stereo not given)	/	/	/	-24	/
CC(=O)N1c2ccccc2C(=O)OC1c1cccnc1 (stereo not given)	33%	?	-1	1	-5
O=C(Nc1cccnc1)c1ccc(C(=O)Nc2cccnc2)cc1	?	5%	-4	-24	19
Cc1nc(-c2ccc(F)cc2)c(CC(=O)N(C)CC(=O)Nc2ccccc2C(F)(F)F)s1	-3%	-9%	/	-27	/
CCCS(=O)(=O)N1CC(=O)N(c2cc(C)ccc2C)C(C)(C(=O)NC2CCCCCC2)C1 (stereo not given)	/	/	/	0	/
CCOC(=O)c1cc(C(=O)NN)c(C)nc1C	9%	12%	-2	-24	-8
CC1=CC(C)(C)N(S(=O)(=O)c2ccc(C)cc2)c2ccc(C)cc21	10µM*	/	-5	-74*	-5
COc1ccc(-c2nc(C#N)c(NCCN(C)C)o2)cc1	/	/	/	15	/
CC1C/C(=N\NC(=S)NC(C)C)CC(C)(C)C1 (stereo not given)	2.9µM*	/	-4	8	-4
COc1cc(Cl)c(C)cc1NC(=O)COC(=O)c1ccc(CN2CCCC2=O)cc1	-18%	-13%	/	84	/
O=S(=O)(NCc1csc(-c2ccccc2)n1)c1ccc(Cl)s1	?	-16%	5	5	-6
CSc1ccccc1NC(=S)NCc1ccc(Cl)cc1	?	-5%	37*	62	151*
O=C(NC(=S)NCc1ccccc1)c1ccccc1F	14%	2%	13	-26	10
Cn1ccnc1SCC(=O)Nc1cc(C(F)(F)F)ccc1N1CCOCC1	/	-5%	-1	34	-9
C=CCNC(=S)Nc1ccc(F)cc1F	54%	20%	1	?	-13
CC(C)C[C@H](NC(=O)[C@@H](Cc1c[nH]c2ccccc12)NC(=O)[C@@H](Cc1ccc(O)cc1)NC(=O)[C@@H](CO)NC(=O)[C@@H](Cc1c[nH]c2ccccc12)NC(=O)C(Cc1cnc[nH]1)NC(=O)C1CCC(=O)N1)C(=O)N[C@@H](CCCN=C(N)N)C(=O)N1CCC[C@@H]1C(=O)NCC(N)=O (stereo not given in full)	?	10%	/	/	/
CN(C)/C=N/c1ncc(C(=O)c2ccccc2)s1	126%	149%	52*	87	66*
O=C(NCCCNCCCNC(=O)c1ccc(/C=N/O)nc1)c1ccc(/C=N/O)nc1	2.6µM*	9.3µM*	-2	17	-6
Clc1ccccc1CN1CCN(/N=C/C=C/c2ccco2)CC1	25%	-3%	26*	42	58*
SMILES	Pf growth 96h	Pf growth 48h	CHX counter	HCMV inh	Shiga toxin inh
Cn1c(CN2CCCC2)nc2cc(NC(=O)Nc3ccccc3)ccc21	/	12%	18*	85	44
COc1ccc(/C=C/C(=O)c2cc(F)ccc2OC(=O)c2ccc(OC)c(OC)c2)cc1OC	-8%	?	-3	-3	19
O=C(CCl)Nc1ccccc1Sc1ccc(Cl)cc1	?	/	-5	-103*	-22
CCc1c(C)sc(NC(=O)c2ccco2)c1C#N	112%	60%	37*	70	69*
Cc1ccc(OCCCN2C(=O)C(=O)c3cc(C)ccc32)cc1	25%	-13%	-1	-4	-7
CCc1nc2c(OCC(N)=O)cccn2c1N(C)C(=O)c1cccs1	/	/	/	27	/
Cc1cc(C(=O)Nc2cccc([N+](=O)[O-])c2C)cs1	-9%	0%	26*	-28	23
CNC(=S)N1N=C(c2cccs2)CC1c1ccc(F)cc1 (stereo not given)	40%	?	-2	-16	3
CCc1cnc2c(c1SCC(=O)NCc1ccccc1Cl)c(=O)n(C)c(=O)n2C	/	/	/	7	/
CN[C@@H]1[C@H](O[C@@H]2O[C@H](CO)[C@@H](N)[C@H](O)[C@@H]2O)O[C@H]2C[C@@H](N)[C@@H](O[C@H]3[C@@H](O)[C@H](O)[C@H](N)C[C@@H]3N)O[C@H]2[C@H]1O	-18%[12.8 µM]	15%[12.8 µM]	/	/	/
COc1ccc(NC(=S)N2CCC(C(O)(c3ccccc3)c3ccccc3)CC2)cc1	17%	-3%	-3	-17	-12
COc1ccccc1-c1noc(-c2ccc(N3CCN(c4ccccc4)CC3)c([N+](=O)[O-])c2)n1	/	/	/	-6	/
Cc1nnn(C23C[C@@H]4C[C@@H](CC(C(=O)N5CCN(c6ccccc6)CC5)(C4)C2)C3)n1	-20%	-8%	-2	-87*	22
COCCNC(=S)N1CCC(C(=O)c2ccc3c(c2)OCCO3)CC1	-15%	54%	46*	-38	74
N#Cc1sc(NCc2ccccc2)nc1Cl	?	-3%	19	2	18
Cc1cc(-n2c(SCC(=O)NCCC3=CCCCC3)nc3n[nH]c(C)c3c2=N)ccc1Cl	4.7µM*	?	19	-21	-3
N/C(=N\OC(=O)c1cccc(F)c1)c1cccc([N+](=O)[O-])c1	-17%	24%	18*	89	31*
Cc1c(O[C@@H]2O[C@H](CO)[C@@H](O)[C@H](O)[C@H]2O)ccc2c1oc(=O)c1ccccc12	-13%	-11%[0.00184 µM]	15*	-16	48
O=C(c1ccccc1)c1nn(-c2ccc(Cl)cc2)c(=O)cc1C(F)(F)F	?	?	13*	-104*	33*
COc1ccccc1C(=O)Nc1ccc2nc(SCC(=O)N(C)C)sc2c1	12µM*	?	2	13	6
O=C(Nc1cccc(-c2nn[nH]n2)c1)c1ccc(Br)s1	?	19%	23*	12	-24
COc1ccc(NC(=O)CSc2nccn2Cc2ccccc2)cc1	-16%	-12%	53*	51	164*
N#Cc1c(NC(=O)CSc2ncn[nH]2)sc2c1CCCC2	/	/	-5	-37	-27
Nc1ccccc1C(=O)NN=Cc1cccc([N+](=O)[O-])c1	/	/	/	33	/
CCc1ccc(-n2nc(CO)c(C(=O)NCc3cccnc3)n2)cc1	/	/	/	2	/
SMILES	Pf growth 96h	Pf growth 48h	CHX counter	HCMV inh	Shiga toxin inh
O=C(Cn1ncc2c3ccccc3n(Cc3ccc(F)cc3)c2c1=O)NCCCN1CCCCC1	/	/	/	-6	/
O/N=C(\CN1CCCCC1)c1ccccc1	-9%	/	-3	-12	-2
COc1cccc(CNC(=O)c2sc3nc[nH]c(=O)c3c2C)c1	/	/	/	-23	/
O=C(CSc1nnc(Cc2ccccc2)o1)Nc1ccc2c(c1)OCO2	184%	/	38*	46	28
O=C(Nc1nc2ccc(Cl)cc2s1)c1ccc(N2CCCCC2)c([N+](=O)[O-])c1	?	?	-1	-67*	11
O=C(c1ccc(S(=O)(=O)Cc2ccccc2F)c([N+](=O)[O-])c1)N1CCCC1	?	-16%	6	-5	13
C=CCn1c(=NC(=O)c2ccco2)sc2cc(C(=O)OCC)ccc21	6.6µM*	15%	3	7	-5

High-throughput results deposited in PubChem by National Center for Advancing Translational Sciences (NCATS).
